Measurements published in PubChem BioAssay AID720513 (Broad Institute, 2013).
About 480 (23%) of roughly 2,100 compounds were called active. Roughly 5% stayed inconclusive and do not appear here.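 Rule for the calls: active = fitted curve reaches 40% activation at or below the top valid concentration, in every replicate test; inconclusive = replicate tests disagree on the call; inactive = the rest, including activity in the opposite direction.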 A selection follows. Measured potencies and affinities stand elsewhere.

Assay: PGC1a acetylation increase, cellular AlphaLISA – cell-based, cherry-picked samples, set 6, dose response (AID 720513);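 note: cells made to overexpress flag tagged PGC1a plus GCN5 acetyltransferase by viral infection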
Conditions: U2OS PGC1a acetylation AlphaLISA, overnight, 0 = neutral, -100 = inhibitor control; series mostly up to 19.5 µM

outcome, inactive:
O=C(NCC[C@@H]1CC[C@H](NS(=O)(=O)c2ccccc2)[C@@H](CO)O1)c1ccccc1F
CCOC(=O)C1CCCN(C(=O)CSc2ccc(Br)cc2)C1 (configuration not stated)
CCCNC(=O)Nc1ccc2c(c1)C(=O)N(C)C[C@H](OC)[C@H](C)CN(CC1CCCC1)[C@@H](C)CO2
O=C(Cc1ccccn1)N[C@H]1CC[C@H](CCn2cc(-c3ccccc3)nn2)O[C@@H]1CO
CCNC(=O)C1(C)CCCN1Cc1ccccc1Cl (configuration not stated)
N#CC(C#N)=c1ccc2c(c1)NC1(CCCCC1)N=2
O=C(c1ccco1)N(Cc1ccc([N+](=O)[O-])cc1)c1ccc(Br)cc1
C#CCN(C[C@@H]1[C@@H](OC(=O)NCC2CCCCC2)[C@@H](OC(=O)NCC2CCCCC2)Cn2c(=O)ccc(=O)n21)S(=O)(=O)c1ccc(C)cc1
COc1ccc(OCCCC(=O)OCC(=O)Nc2c(C)nn(-c3ccccc3)c2C)cc1
O=C(C[C@@H]1C=C[C@@H](NC(=O)Nc2ccc(C(F)(F)F)cc2)[C@H](CO)O1)NCc1ccccn1
C[C@@H]1CN([C@@H](C)CO)C(=O)CCCn2nncc2CO[C@@H]1CN(C)C(=O)NC1CCCCC1
Cc1cc(C)c(C(=O)/C=C/c2ccc(C(C)C)cc2)c(=O)[nH]1
C[C@H]1CN([C@@H](C)CO)S(=O)(=O)c2ccc(C3=CCCC3)cc2O[C@H]1CN(C)Cc1cncnc1
O=S(=O)(Nc1cc(Sc2ncn[nH]2)c(O)c2ccccc12)c1ccccc1
COc1ccc(NC(=O)N[C@@H]2CC[C@H](CCn3cc(-c4ccccc4F)nn3)O[C@@H]2CO)cc1
O=C(Cn1ncc(Cl)c(Cl)c1=O)c1ccc2c(c1)OCCO2
Cc1ccc(NC(=O)Cn2ncc(Cl)c(Cl)c2=O)cc1S(=O)(=O)N1CCCCC1
O=C(Cn1ncc(Cl)c(Cl)c1=O)N1CCN(S(=O)(=O)c2ccc3ccccc3c2)CC1
O=C(Cn1ncc(Cl)c(Cl)c1=O)c1ccc(Cl)cc1
C[C@H](CO)N1C[C@H](C)[C@@H](CN(C)Cc2cccnc2)Oc2cc(C#CC3CCCCC3)ccc2S1(=O)=O
Cc1noc(C)c1NC(=O)N(C)C[C@@H]1Oc2ccc(NS(=O)(=O)c3cn(C)cn3)cc2C(=O)N([C@@H](C)CO)C[C@@H]1C
CN=C1c2cc3cc(OC)ccc3n2CCN1Cc1ccccc1
Cc1cc(N2CCN(C)CC2)nc(=S)[nH]1
COc1cc(OC)cc(C(=O)N[C@H](C(=O)OCC(=O)NC(=O)NC(C)(C)C)C(C)C)c1
OC[C@H]1[C@@H](c2ccc(C#CC3CCCC3)cc2)[C@@H]2CN(CCC(F)(F)F)CCCCN12
N#C[C@@H]1[C@H](c2ccccc2C2=CCCCC2)[C@H](CO)N1C(=O)Cc1ccncc1
NC(=O)c1oc2ccccc2c1NC(=O)C1CC(=O)N(c2ccccc2)C1 (configuration not stated)
CN(C)C(=O)C[C@H]1CC[C@@H](NC(=O)C2CCC2)[C@H](CO)O1
COCCOc1ccc(C(F)(F)F)cc1NC(=O)CN1C(=O)NC2(CCCc3ccccc32)C1=O (configuration not stated)
CCOC(=O)c1[nH]c(C)c(C(=O)Nc2cc(Cl)ccc2C)c1C
CCOC(=O)c1[nH]c2ccc(OC)cc2c1NC(=O)c1ccc2c(c1)OCO2
O=c1c2c(nc3c(-c4ccc(Cl)cc4)c[nH]n13)CCCC2
CC(C)(O)c1cc(=O)sc2nc3ccccc3n12
O=C(NC1CCCC1)C(c1ccncc1)N(Cc1ccccc1F)C(=O)c1csnn1 (configuration not stated)
O=C(NC1CCCC1)C(c1ccccc1)N(Cc1ccc(F)cc1)C(=O)c1csnn1 (configuration not stated)
C[C@@H]1CN([C@@H](C)CO)C(=O)CCCn2cc(nn2)CO[C@H]1CN(C)C(=O)Cc1ccccc1
C[C@@H]1CN([C@H](C)CO)C(=O)c2cccc(NC(=O)Nc3cccc4ccccc34)c2O[C@H]1CN(C)S(C)(=O)=O
CC(=O)N(C)C[C@H]1Oc2ncc(C#CCc3ccccc3)cc2C(=O)N([C@@H](C)CO)C[C@H]1C
CCn1c(=N)n(CC(=O)c2ccc(OC)c(OC)c2)c2ccccc21
CC(=O)Oc1ccc(-c2csnn2)cc1
CCCNC(=O)CN(C)C(=O)c1n[nH]c2ccccc12
O=c1[nH]c(=O)c2[nH]c(=S)[nH]c2[nH]1
CC(C)c1ccc(NC(=O)c2n[nH]c(=O)c3ccccc23)cc1
COc1ccc2nc3cc(Cl)ccc3c(Nc3cc(CN4CCCC4)c(O)c(CN4CCCC4)c3)c2n1
Cc1noc(C)c1NC(=O)Nc1ccc2c(c1)C(=O)N([C@H](C)CO)C[C@@H](C)[C@@H](CN(C)S(=O)(=O)c1ccc(F)cc1)OCCCC[C@@H](C)O2
COc1cc2[nH]c(=O)n(CCCC(=O)NCCc3ccccc3)c(=O)c2cc1OC
CCCCC(=O)NCCc1cc2c(OC)ccc(OC)c2[nH]c1=O
COc1cccc(NC(=O)CN(C)C(=O)CNC(=O)c2ccccc2F)c1
Cn1nnnc1SCC(=O)NCc1cccc(C(=O)O)c1
CCCN(C)C[C@H]1Oc2cc(C#C[C@@H](C)O)ccc2S(=O)(=O)N([C@@H](C)CO)C[C@H]1C
CCn1cc([N+](=O)[O-])c(C(=O)NCc2ccc3c(c2)OCO3)n1
Cc1ccc(CNC(=O)CCS(=O)(=O)c2cc3c(cc2Cl)NC(=O)CO3)cc1
COC(=O)c1ccccc1N(C)S(=O)(=O)c1cc2c(cc1C)OCC(=O)N2
COc1ccc(C2c3c(-c4ccccc4O)n[nH]c3C(=O)N2CCc2ccc(OC)c(OC)c2)cc1 (configuration not stated)
C#CCN(C[C@@H]1[C@@H](OC(=O)NCc2ccccc2F)[C@@H](OC(=O)NCc2ccccc2F)Cn2c(=O)ccc(=O)n21)S(=O)(=O)c1ccc(C)cc1
COc1ccc2c(c1)c(CC(=O)OCC(N)=O)c(C)n2C(=O)c1ccc(Cl)cc1
COc1ccc([N+](=O)[O-])c(S(=O)(=O)c2ccc(Cl)cc2)n1
